In all, about 25,000 sequences were measured (“ln(normalized median fluorescence intensity)”: median about 6.7, highest 2% from about 10 on). For the sample, the highest values were picked, then their nearest neighbours and some sequences at random.
These sequences were tested on PfHDP1 homeodomain (GST-tagged) (assay: gcPBM binding intensity (ln(normalized median fluorescence intensity)); higher = stronger DNA binding).
Procedure, shortened: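 Plasmodium falciparum DNA-binding domains carrying a GST tag were expressed in E. coli and applied for 1 h, at about 25 μg on average, to an Agilent 4 × 180k array. The array held primer-extended double-stranded 36-bp intergenic genomic probes together with negative controls, and binding took place in 1× PBS with 1% milk, 0.2 mg/ml BSA, 0.5% salmon testes DNA and 0.03% Triton X-100. An Alexa488 anti-GST antibody detected bound protein, and the array was scanned at 488 nm. Binding intensity is taken as the highest Masliner-normalised natural-log median intensity across replicate spots of either probe orientation.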

Row | Sequence | gcPBM binding intensity (ln)
1 | TTCTTTTTATTTATATTTTCCCCTCTCTATAGCTAT [XGTACX_negctrl_site102] | 7.06
2 | CACACGCACGGACACACACACATATAAAATCTATAT [CACACA_site6428] | 7.73
3 | ATATATATATATATAGTGCACATTTATATAATTATT | 10
4 | GTACTCTTCTCCAGACTGCACTATACGACTCGTACA [GTGCAC_site9770] | 7.35
5 | GAAATAATTTCATATACACACATATACATACATACA [CACACA_site1358] | 7.13
6 | TATAATAATAATGATAGTACGTATGAGTTCAAGAAA [XGTACX_site4918] | 6.34
7 | TTAATGTTATATGTGTGTACATATAAGTTTAGTAAA [XGTACX_site4651] | 6.53
8 | ATACATCAAGGACACACACACACACCCACACCCACA [CACACA_site8013] | 6.71
9 | TATTTTTATATTTTTGCACACATTCTTTACTCTTCA [CACACA_site2211] | 10.6
10 | TTTTTTTTTTTTTTTTGTACATATTTTTAAACTATA [XGTACX_site2897] | 6.24
11 | AGAACTTTTAATGGATGTACAGTTATTTTATTATTT [XGTACX_site6226] | 6.12
12 | TTATATTTTTTAATTACACACAATTTTTATAAATAT [CACACA_site4148] | 6.66
13 | TCTTATTAAAATATTTATATAGGTAATCACAATATT [GTGCAC_negctrl_site568] | 6.37
14 | ATTTTATTTATATACACACACATATATATATTATAT [CACACA_site822] | 7.09
15 | TATTTATTGTGACACTTTTATTATTTTATGATAAAA [CACACA_negctrl_site37] | 6.6
16 | TTTCAAATGGAATGTGTGCACATAAATGTAAATAAA | 10.8
17 | ATTTTACATATTTGCACACATATATTTAAATACATA [CACACA_site4627] | 10.8
18 | CTTAAAATATATTTAGTGCATATACTAATATATTAT | 8.9
19 | CTTTCTTATTTGAACGCATGCATTTGTACCTTTTAT [TGCATGCA_site671] | 6.85
20 | TTTAAAAATAAAAGTACACACATAAACATATTGCAC [CACACA_site6784] | 7.47
21 | CAATTTATTATATATGTGCACATATAATTTTACAAA | 10.4
22 | ATATATGCATATTATACACACATATGTATATACATT [CACACA_site965] | 7.81
23 | AAAAGTACAATATATATGTATGTGTATAGAATGGTT [TGCATGCA_negctrl_site76] | 7.28

Row | Sequence | gcPBM binding intensity (ln)
24 | CATACATACCTATATACACACATATAAAATAATATA [CACACA_site7290] | 6.97
25 | AATAGATTTTTATGCGTGCACACATTTAACAAAAAA | 10.3
26 | TTTTCTGTATATTGTGTGCACACAATTAACAAAAAA [GTGCAC_site9817] | 10.6
27 | AAACAAATGTATATGTGTACTTATTTTTTTGTATGT [XGTACX_site7134] | 6.17
28 | AAAAAAAAAAAACACACACACACACCCAAATATATA [CACACA_site150] | 6.84
29 | TATATATATATGTGCACACATATATAATATGTATAA [CACACA_site715] | 10.1
30 | TATGCACCCAGACACACACACACAACTAAAAAATAA [CACACA_site2567] | 8.1
31 | TAGAAGCATCATTTTACACACATGCAAATGTAAACT [CACACA_site6973] | 6.66
32 | TATATATTAAACTTTGCACACATAATTTAACTACAA [CACACA_site3440] | 10.7
33 | TCCAATTCTTTATTTTGTACACATTATGTGCATATG [XGTACX_site6290] | 10.9
34 | GGTGCACCCATATACACACACAAATACAATGATAAA [CACACA_site1132] | 10.2
35 | TAAGTGCATGAGATATGTACATATATAAAATATATA [XGTACX_site3294] | 9.2
36 | ATATATAATTTTTGTTGTACATTATAAAAATAATTA [XGTACX_site2738] | 6.3
37 | CATCCACATATATGTACACACATATATATATATATA [CACACA_site2964] | 9.46
38 | TTTTTTATTGTGATACGTATATTATTTTATGATTAA [GTGCAC_negctrl_site202] | 6.82
39 | TTATAATATTAATGTGCACACAATTAAAATATTATA [CACACA_site2046] | 10.7
40 | TTTTTTTTTAATCATGCACACTGTTAAAAGAATAAA [CACACA_site4817] | 8.29
41 | TTATGTCATAAATGCACACATATATATATACATATA [CACACA_site1588] | 10.5
42 | TATTATTTAATCAAATGTACATAGAAAATGTATGTA [XGTACX_site4433] | 6.21
43 | TATTTATTTAATTACACACGAACATATAACCATTTC [CACACA_site211] | 6.81
44 | ATATAGATGCATAATACACACATCAGATAATTAACC [CACACA_site6871] | 6.96
45 | TATAATAATACTTATTGTACTATTAGTTTAATTCAT [XGTACX_site6638] | 6.15
46 | ATATATATTTAAAAAAGTACAGAAGAAAATAACCCA [XGTACX_site642] | 7.19

Row | Sequence | gcPBM binding intensity (ln)
47 | TATATATAAGCGTGTACACATTCTGAGTGTTGTATA [CACACA_site4502] | 7.02
48 | ATAAATATTGGGTGCACACACATAATATATATATAT [CACACA_site2272] | 10.5
49 | ACACATACACATTAGGTGCACATAATTCAATATTAC [GTGCAC_site9862] | 10.6
50 | AATATTTTAATGCACACACACAAAAAAAAAAAAAAA [CACACA_site7374] | 10.7
51 | AATGTGCAAACAAACTGTACTTTTTTTTTTTTTTTT [XGTACX_site928] | 10.6
52 | CAGTTTACTAATATTGCACACGAATATGAAAAAGAG [CACACA_site8941] | 9.89
53 | TGTATAAATATATGCACACATATATATATTTATATA [CACACA_site3473] | 10
54 | AAAATTTAATATAATGCACACATAAAAAAAAAATCA [CACACA_site7882] | 10.7
55 | ATAATAAAATAAATCACACATAATATAATGTAATAT [CACACA_site6144] | 6.49
56 | ATTTATATTATAATATGTACACAAAAAAAATTAGGA [XGTACX_site565] | 6.91
57 | AAAAAAAAAAAAAGCACACACACATATGCGTATATA [CACACA_site953] | 6.43
58 | CAGAATAATTTTATCGGTACACACTGTATGCATAAT [XGTACX_site736] | 6.88
59 | TTTATGTATTTTTATGCACACATGCGTGGCTTATAT [CACACA_site4374] | 10.4
60 | TAAATTATAACGTGCACACATATTTAAAATGAAATG [CACACA_site2820] | 10
61 | AAATTTTAATTAGACTGTACACATTTTAGAATAATT [XGTACX_site4819] | 6.17
62 | TATACTTGTAAATGCACACATAAGATGCGACTAATG [CACACA_site2118] | 9.37
63 | AATATAAATAAACACACACACATATATATATATATT [CACACA_site2906] | 6.78
64 | AACCATAAATAATTATGTACTAAAAAAAATATATAT [XGTACX_site3415] | 6.7
65 | TTTGAATATTCATATGCACACAAATTAATATACATA [CACACA_site8040] | 9.99
66 | TTAACTTTTTTATATGCACACATAAACAAGGATATA [CACACA_site8932] | 10.1
67 | TTGTTGTGTATTATCGTGCACATAATATAAAAGATT | 10.5
68 | CCTTTTTTTTTTTTATGTACTAAAATAAAATTAGAA [XGTACX_site5956] | 6.14
69 | AGTAATAGTTTGTGCACACTCAAGTATATCATAGAT [CACACA_site6082] | 11.1

Row | Sequence | gcPBM binding intensity (ln)
70 | AAAGTAAAAAAAAAAACATGCACATATTTACTTTAT [TGCATGCA_site849] | 7.94
71 | AAATTATTAAGTGATATAATATTCTATAGATGGGGA [CACACA_negctrl_site168] | 6.76
72 | ATTTTTTTTTTTATGTGTACATATATTTTTTTAATT [XGTACX_site7921] | 7.04
73 | TATACATATATAAATGCATGTTGATATTAATAGTTA [TGCATGCA_site639] | 6.53
74 | TATTTAAATGGATGCACACATGCATTAAATAAAATA [CACACA_site3433] | 8.59
75 | AAAAAAATGAAGAAATGTACAAATTTCATTAATTTT [XGTACX_site354] | 6.05
76 | TATATATAATATTATACACACATATATGCATAATAT [CACACA_site54] | 7.56
77 | ACTAGACAAAATATAATGCACACTATTATTTTTATT [CACACA_site2726] | 10.6
78 | TAAAATAAAAAGTTTACACACATATATAATTTTAAT [CACACA_site662] | 6.24
79 | ATCTGTACAGTTTTTGCACACATATAAATAAAAAAA [CACACA_site9198] | 10.7
80 | ATGCATCATTTATTTGCACACCTATTATATACTTTT [CACACA_site2097] | 10.1
81 | TTCAAAACTTAAAATCGTACAAGACAATTATTATAT [XGTACX_site6626] | 6.32
82 | TTCTTTTTTCGACACACACACACAAGAAGATATATA [CACACA_site7456] | 7.11
83 | TTTTTTATTTTGTGCACACACATAAAAATATAAATA [CACACA_site6497] | 11.4
84 | ACAACAAAAATAAGCACACACAAATATACATACATA [CACACA_site7664] | 6.55
85 | AATGTATTCTCTCATGCACACTTTCTTTAAGGGACC [CACACA_site5245] | 8.87
86 | GAGGTACATTAATTAGTGCATTAAAATTTTTATCCT | 9.85
87 | TCAAAAAAAAAAAAAAAAAAAAAAAAAAAAAAAAAA [CACACA_negctrl_site1753] | 5.92
88 | TGTTTGTAATTATGTATGCACTTTTTTGTATGTGTG [GTGCAC_site9668] | 7.52
89 | TGGGTGTAGAACAATTGTACTTTGTAAAAATATAAG [XGTACX_site8464] | 6.59
90 | AATATAATATAATGCACACATAAAAAAAAAAAAATC [CACACA_site1303] | 10.6
91 | ATATATATATATATTGCACACACAATTATTATTATT [CACACA_site8721] | 10.6
92 | TATATATATATATATACATGCATATTTTTTATTTTT [TGCATGCA_site464] | 9.46
